Values joined by “and” are separate entries in the source; they are usually repeats but may differ in a detail not shown here. Equal values may be shown once. Active and inactive are the calls of the source.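 The calls were made as follows: active = inhibition at or above 50% relative to wild type and mutant plate controls; inactive = inhibition below 50%.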
assay: inhibitors of Chlamydomonas gravitaxis, primary screen, whole organism, Chlamydomonas reinhardtii, WT vs cilia-less mutant, absorbance, 96-well (AID 463189); settings: OD600 absorbance, 2 days, at 10 µM, stronger effect = higher value;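 also: 0% = wild type cc124 cells in DMSO and 100% = ciliumless bld1 mutant cells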

Row | Structure (SMILES) | inhibition
1 | Cc1o[nH]c(=O)c1CC(N)C(=O)O (stereo not drawn) | 5.41% (inactive)
2 | CCc1c(C(=O)OC)ncc2[nH]c3cc(OC)c(OC)cc3c12 | 1.73% (inactive)
3 | C[C@@H]1O[C@H](C[N+](C)(C)C)CS1 | 4.65% (inactive)
4 | COc1ccc2c(c1O)-c1cccc3c1[C@@H](C2)N(C)CC3 | 6.42% (inactive)
5 | CCCn1c(=O)c2[nH]c(C3CCCC3)nc2n(CCCOC(=O)c2ccc(S(=O)(=O)F)cc2)c1=O | 0.089% (inactive)
6 | O=C(CCCN1CCC2(CC1)C(=O)N(CCc1ccc(N=C=S)cc1)CN2c1ccccc1)c1ccc(F)cc1 | 2.53% (inactive)
7 | C[C@]12CC[C@H]3[C@@H](CCC4C[C@H](O)CC[C@@]43C)[C@@H]1CC[C@@H]2O (stereo partly drawn) | 2.75% (inactive)
8 | c1ccc2c(N3CCNCC3)cccc2c1 | 5.44% (inactive)
9 | NC(Cc1cc(O)c(O)cc1O)C(=O)O (stereo not drawn) | -1.78% (inactive)
10 | CC(C)NC(C)Cc1ccc(I)cc1 (stereo not drawn) | 22.2% (inactive)
11 | NC(=O)CI | -0.903% (inactive)
12 | CCCCc1ccc(C(=O)O)nc1 | -11.3% (inactive)
13 | C[N+](C)(C)CCOC(=O)CBr | 0.371% (inactive)
14 | O=P(O)(O)C(Cl)(Cl)P(=O)(O)O | 8.57% (inactive)
15 | N[C@@]1(C(=O)O)CC[C@@H](C(=O)O)C1 | 5% (inactive)
16 | CCCN1CCO[C@@H]2c3cc(O)ccc3OC[C@H]21 | 3.37% (inactive) and -1.05% (inactive)
17 | N[C@H](CCCCCP(=O)(O)O)C(=O)O | -8.7% (inactive)
18 | S=C=Nc1cccc(C2(N3CCCCC3)CCCCC2)c1 | 10.2% (inactive)

From PubChem BioAssay
